# According to the supplement of paper PMC12350171:
# Counter-ions that a name gives are not always drawn. A number with no mark means an inactive call.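 How the source made its calls: active = AUC significantly below DMSO controls by Student t-fit with adjusted P under 0.01; inactive = not significantly reduced.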
# Tested on: Haemophilus parainfluenzae
# Experiment: growth AUC normalised to DMSO control (fraction of control); higher = less growth inhibition, active = hit call of the paper
# Conditions: 20 µM
# In short: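 Pathogens were passaged twice under anaerobic conditions, then inoculated into pre-reduced mGAM plates at a starting OD578 of 0.01, with compound at 20 μM and 1% DMSO, and sealed with breathable membranes. For Haemophilus parainfluenzae, the medium was supplemented with hemin and NAD. OD578 was read every hour for 24 h in three biological replicates. Growth-curve AUC was calculated by the trapezoidal rule up to the exponential-to-stationary transition and normalised to DMSO controls on the same plate.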
row,Compound,growth AUC normalised to DMSO control
1,Cc1c(Cl)cccc1Nc1ncccc1C(=O)O [Clonixin lysinate],1.06
2,CCCCc1oc2ccccc2c1C(=O)c1cc(I)c(OCCN(CC)CC)c(I)c1 [Amiodarone hydrochloride],0.96
3,Cc1nc2n(c(=O)c1CCN1CCC(c3noc4cc(F)ccc34)CC1)CCCC2 [Risperidone],1
4,CCN(CC)CCNC(C(=O)OCCC(C)C)c1ccccc1 (stereo unspecified) [Camylofine chlorhydrate],0.98
5,Cc1ccc(C(=O)c2ccc(CC(=O)O)n2C)cc1 [Tolmetin sodium salt dihydrate],1.07
6,Nc1nc(=S)c2ncn([C@@H]3O[C@H](CO)[C@@H](O)[C@H]3O)c2[nH]1 [Thioguanosine],0.973
7,Cc1nc2ccccn2c(=O)c1CCN1CCC(C(=O)c2ccc(F)cc2)CC1 [Pirenperone],0.982
8,CC(=O)O[C@@]12CO[C@@H]1C[C@H](O)[C@@]1(C)C(=O)[C@H](O)C3=C(C)[C@@H](OC(=O)[C@H](O)[C@@H](NC(=O)OC(C)(C)C)c4ccccc4)C[C@@](O)([C@@H](OC(=O)c4ccccc4)[C@H]21)C3(C)C [Docetaxel],1.05
9,CC(=O)N[C@@H](CS)C(=O)O [Acetylcysteine],1.07
10,CC/C(=C(/CC)c1ccc(O)cc1)c1ccc(O)cc1 [Diethylstilbestrol],1.01
11,COCCc1ccc(OCC(O)CNC(C)C)cc1 (stereo not drawn) [Metoprolol-(+)-tartrate salt],0.952
